Measured values as given in the supplement of paper PMC10849652.
About 8,800 targets were measured; listed, in parts, are those with a hit and a random draw of the rest. About 0.5% of all pairs of compound and target were hits.

What was measured:
Experiment in all cases: log2 fold change, soluble protein after heating vs DMSO (PISA); higher = thermal stabilisation; K562 lysate, 10 uM; active = over 0.2 and 3.5 SD of the protein, either way, in both replicates (recomputed)
[1] = compound: NCC(=O)Nc1ccc(-n2nc(C(F)(F)F)cc2-c2ccc3c(ccc4ccccc43)c2)cc1
How it was run: (§1)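 A 30 min treatment with 10 μM compound was applied to crude K562 extract at 1 mg/mL protein in PBS pH 7.4 with 1 mM MgCl2. Heating for 3 min spanned 48°C-58°C, after which aliquots were pooled, adjusted to 0.5% NP-40 at 4°C and spun at 21,000xg for 90 min. TMTpro 16plex LC-MS/MS of the supernatant, with channel sums equalised, gave values recorded as log-two fold change in thermal stability against solvent controls, from duplicates.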

vorinostat = compound: O=C(CCCCCCC(=O)Nc1ccccc1)NO [vorinostat]
How it was run: as §1

silmitasertib = compound: O=C(O)c1ccc2c(c1)nc(Nc1cccc(Cl)c1)c1ccncc12 [silmitasertib]
How it was run: as §1

[2] = compound: O=C1NC(=O)C(c2cnc3ccccn23)=C1c1cn2c3c(cc(F)cc13)CN(C(=O)N1CCCCC1)CC2
How it was run: as §1

entospletinib = compound: c1cn2cc(-c3ccc4cn[nH]c4c3)nc(Nc3ccc(N4CCOCC4)cc3)c2n1 [entospletinib]
How it was run: as §1

Measured: log2 fold change

SSB (UniProt E7ERC4)
inactive: [1] -0.063 | vorinostat 0.012 | silmitasertib 0.105 | [2] -0.11 | entospletinib -0.092

SPR (UniProt P35270)
Sequence of UniProt P35270 (P35270 whole entry, looked up): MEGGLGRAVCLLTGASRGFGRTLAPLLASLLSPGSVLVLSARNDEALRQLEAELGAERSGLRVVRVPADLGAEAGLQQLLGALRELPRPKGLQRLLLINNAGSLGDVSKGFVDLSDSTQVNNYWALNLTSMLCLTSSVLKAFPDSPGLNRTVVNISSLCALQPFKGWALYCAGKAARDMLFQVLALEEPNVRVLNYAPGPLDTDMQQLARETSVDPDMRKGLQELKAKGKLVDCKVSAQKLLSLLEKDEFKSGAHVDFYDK
inactive: [1] -0.037 | vorinostat -0.199 | silmitasertib 0.308 | [2] 0.219 | entospletinib 0.003

SLC25A32 (UniProt Q9H2D1)
Sequence of UniProt Q9H2D1 (Q9H2D1 whole entry, looked up): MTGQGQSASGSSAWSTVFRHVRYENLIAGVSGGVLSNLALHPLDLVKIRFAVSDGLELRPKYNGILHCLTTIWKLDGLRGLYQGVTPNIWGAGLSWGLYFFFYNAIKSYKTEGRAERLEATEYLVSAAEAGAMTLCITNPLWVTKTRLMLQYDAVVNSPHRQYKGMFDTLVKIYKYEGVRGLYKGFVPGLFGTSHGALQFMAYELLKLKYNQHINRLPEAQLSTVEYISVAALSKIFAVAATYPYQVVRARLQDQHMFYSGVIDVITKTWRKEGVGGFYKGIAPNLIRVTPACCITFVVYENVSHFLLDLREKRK
inactive: [1] 0.053 | vorinostat 0.23 | silmitasertib -0.008 | [2] 0.046 | entospletinib 0.033

STAR (UniProt P49675)
Sequence of UniProt P49675 (P49675 whole entry, looked up): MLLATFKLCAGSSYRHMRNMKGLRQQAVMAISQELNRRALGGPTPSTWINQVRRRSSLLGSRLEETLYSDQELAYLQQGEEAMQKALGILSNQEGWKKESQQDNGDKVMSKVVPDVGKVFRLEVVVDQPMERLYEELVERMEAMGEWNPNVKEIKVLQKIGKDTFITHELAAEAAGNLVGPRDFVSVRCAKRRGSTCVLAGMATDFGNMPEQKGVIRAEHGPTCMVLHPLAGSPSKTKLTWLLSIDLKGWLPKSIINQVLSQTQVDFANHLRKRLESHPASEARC
inactive: [1] 0.002 | vorinostat -0.044 | silmitasertib -0.028 | [2] -0.031 | entospletinib -0.103
